Laboratory results taken from PubChem BioAssay AID602261 (Sanford-Burnham Center for Chemical Genomics, 2012).
Hit rate of the full screen: of about 360,000 compounds, about 2,400 (0.67%) were called active. For the sample, actives were picked, then their nearest neighbours and some compounds at random. Values without a mark were called inactive.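 The calls were made as follows: active = compounds whose normalised, plate-corrected inhibition of enzyme fluorescence in the single-dose primary screen is 50% or more; inactive = the rest.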

These compounds were tested against Fatty acid synthase (Homo sapiens) (UniProt P49327) (assay: inhibition of human FAS-TE enzyme activity – biochemical, fluorescence intensity, uHTS, primary screen (AID 602261;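 also: 0% = DMSO with enzyme and 100% = substrate without enzyme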)). Settings: recombinant FAS-TE, OMFH fluorogenic substrate, fluorescence endpoint; at 15 µM; stronger effect = higher value.
Chain of Fatty acid synthase (Homo sapiens) (P49327 whole entry, looked up): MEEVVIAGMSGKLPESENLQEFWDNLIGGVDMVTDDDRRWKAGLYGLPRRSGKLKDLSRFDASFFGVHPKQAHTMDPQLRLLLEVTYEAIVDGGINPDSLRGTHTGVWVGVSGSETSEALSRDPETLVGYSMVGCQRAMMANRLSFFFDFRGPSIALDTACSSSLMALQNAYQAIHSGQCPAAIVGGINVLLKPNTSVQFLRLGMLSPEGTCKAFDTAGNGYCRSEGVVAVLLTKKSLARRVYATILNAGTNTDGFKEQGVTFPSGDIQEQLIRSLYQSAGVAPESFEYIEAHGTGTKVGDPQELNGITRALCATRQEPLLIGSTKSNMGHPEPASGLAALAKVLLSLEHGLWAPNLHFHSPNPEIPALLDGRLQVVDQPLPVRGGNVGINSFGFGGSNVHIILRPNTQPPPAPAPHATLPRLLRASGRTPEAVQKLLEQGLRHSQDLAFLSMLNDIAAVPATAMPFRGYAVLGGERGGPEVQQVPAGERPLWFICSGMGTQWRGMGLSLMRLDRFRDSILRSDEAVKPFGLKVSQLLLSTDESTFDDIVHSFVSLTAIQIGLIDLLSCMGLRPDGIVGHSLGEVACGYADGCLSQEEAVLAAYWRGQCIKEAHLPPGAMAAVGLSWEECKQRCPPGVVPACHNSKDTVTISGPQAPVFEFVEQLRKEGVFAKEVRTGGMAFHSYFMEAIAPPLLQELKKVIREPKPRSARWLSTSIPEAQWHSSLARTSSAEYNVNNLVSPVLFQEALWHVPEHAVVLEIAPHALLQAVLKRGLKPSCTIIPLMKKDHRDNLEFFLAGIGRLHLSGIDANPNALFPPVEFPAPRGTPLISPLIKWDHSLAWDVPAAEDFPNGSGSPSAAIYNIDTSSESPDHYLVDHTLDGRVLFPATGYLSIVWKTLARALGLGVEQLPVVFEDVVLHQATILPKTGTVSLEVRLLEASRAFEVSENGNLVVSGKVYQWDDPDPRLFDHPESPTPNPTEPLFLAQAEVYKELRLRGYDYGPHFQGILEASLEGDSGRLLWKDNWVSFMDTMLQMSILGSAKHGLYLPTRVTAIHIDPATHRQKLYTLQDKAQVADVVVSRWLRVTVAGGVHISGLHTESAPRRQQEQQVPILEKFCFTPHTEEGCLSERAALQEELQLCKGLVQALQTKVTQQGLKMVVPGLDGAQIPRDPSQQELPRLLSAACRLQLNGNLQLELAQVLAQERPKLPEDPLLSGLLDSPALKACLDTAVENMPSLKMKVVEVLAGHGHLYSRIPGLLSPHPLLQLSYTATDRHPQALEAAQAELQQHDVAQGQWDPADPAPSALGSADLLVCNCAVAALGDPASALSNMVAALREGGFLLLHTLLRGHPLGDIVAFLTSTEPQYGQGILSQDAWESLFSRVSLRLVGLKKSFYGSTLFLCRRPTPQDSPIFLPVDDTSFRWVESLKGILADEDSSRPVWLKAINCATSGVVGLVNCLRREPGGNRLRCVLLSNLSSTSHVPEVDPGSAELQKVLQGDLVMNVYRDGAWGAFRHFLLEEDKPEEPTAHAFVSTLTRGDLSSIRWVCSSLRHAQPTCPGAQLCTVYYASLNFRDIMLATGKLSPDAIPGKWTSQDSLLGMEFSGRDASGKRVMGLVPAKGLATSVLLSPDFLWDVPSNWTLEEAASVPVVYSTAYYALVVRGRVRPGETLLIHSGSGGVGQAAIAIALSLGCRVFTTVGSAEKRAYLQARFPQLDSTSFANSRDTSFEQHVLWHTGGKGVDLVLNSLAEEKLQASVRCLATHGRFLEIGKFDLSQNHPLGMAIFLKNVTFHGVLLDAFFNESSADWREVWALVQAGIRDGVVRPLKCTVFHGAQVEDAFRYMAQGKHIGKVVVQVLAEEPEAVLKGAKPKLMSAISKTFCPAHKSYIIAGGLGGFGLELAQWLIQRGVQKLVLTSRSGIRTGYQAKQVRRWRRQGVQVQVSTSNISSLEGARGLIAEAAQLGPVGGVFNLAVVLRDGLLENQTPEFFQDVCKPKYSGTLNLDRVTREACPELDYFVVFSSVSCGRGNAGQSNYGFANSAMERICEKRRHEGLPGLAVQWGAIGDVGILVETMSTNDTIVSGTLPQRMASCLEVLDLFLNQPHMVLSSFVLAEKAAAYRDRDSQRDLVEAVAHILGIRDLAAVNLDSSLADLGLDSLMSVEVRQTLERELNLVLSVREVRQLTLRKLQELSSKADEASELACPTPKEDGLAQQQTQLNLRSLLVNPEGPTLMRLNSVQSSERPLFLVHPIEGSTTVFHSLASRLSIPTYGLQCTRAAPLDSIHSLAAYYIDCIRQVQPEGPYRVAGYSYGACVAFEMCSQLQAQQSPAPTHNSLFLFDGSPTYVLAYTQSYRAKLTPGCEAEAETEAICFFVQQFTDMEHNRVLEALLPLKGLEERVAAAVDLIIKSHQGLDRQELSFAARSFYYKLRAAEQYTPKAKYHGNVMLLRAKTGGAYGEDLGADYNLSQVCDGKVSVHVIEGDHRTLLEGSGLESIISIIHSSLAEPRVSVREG
`Cc1ccnc(NC(=O)c2ccc(Cl)c([N+](=O)[O-])c2)c1` showed an inhibition of 23.1%.
With `CN(C)c1ccc(S(=O)(=O)NCC(=O)NCC2CCCCC2)cc1[N+](=O)[O-]` the inhibition was 5.2%.
For `O=C(NCCC1=CCCCC1)c1ccc(Cl)c([N+](=O)[O-])c1`, the inhibition was 59.5% (active).
Compound `CCOC(=O)c1cnn2c(SC)ncnc12` has an inhibition of -6.9%.
Work on `O=C(NCCO)c1cccc(-c2cccc3nccn23)c1` yielded an inhibition of -6.3%.
`Cc1ccc(S(=O)(=O)N2CC[C@H]3[C@@H](C2)C(=O)C[C@@H](c2ccccc2)N3S(=O)(=O)c2ccc(C)cc2)cc1` was tested, and the inhibition was 79.6% (active).
In the case of `COc1ccc(CNC(=O)C[C@H]2C[C@H](C(=O)N3CCOCC3)[C@@]3(CCC4CCCC4)c4[nH]c5ccc(Cl)cc5c4CCN3C2=O)cc1OC`, the inhibition is reported as 89% (active).
`CC(C)(C)c1ccc(/C=C/C(=O)NC2CCS(=O)(=O)C2)cc1` (configuration not stated) was tested, and the inhibition was -0.6%.
Compound `CC1(C)CC(=O)C(C2=NC(C)(C)Cc3ccccc32)=C(O)C1` has an inhibition of -7%.
Work on `CC(=O)N(Cc1cccs1)C1CCOC(C)(C)C1` (configuration not stated) yielded an inhibition of -7.2%.
`CC1CCN(S(=O)(=O)c2ccc(NC(=O)C3CC(=O)N(c4ccccc4)C3)cc2)CC1` (configuration not stated) was tested, and the inhibition was 4.6%.
For `O=C(C[C@H]1C[C@H](C(=O)N2CCOCC2)[C@@]2(CCC3CCCC3)c3[nH]c4ccc(Cl)cc4c3CCN2C1=O)NCc1ccco1`, the inhibition was 88.8% (active).
`CCc1nc2c(OCc3ccc(Cl)cc3Cl)cccn2c1N(C)C(=O)C(C)C` showed an inhibition of 9.4%.
Compound `CC(C)(O)C#Cc1ncc(C(F)(F)F)cc1Cl` has an inhibition of -1.4%.
For `O=C(Nc1cccc([N+](=O)[O-])c1)N1CCc2ccccc2C1`, the inhibition was 52.5% (active).
`Cc1ccc(C2=NN(C(=O)CSc3nc(N)cc(N)n3)C(c3ccco3)C2)cc1` (configuration not stated) was tested, and the inhibition was 1.5%.
For `CCCCN1C(=O)CCC(C(=O)O)C1c1ccc(OC)cc1` (configuration not stated), the inhibition was -7.9%.
For `C=CCSc1nsc(NC(=O)Nc2cccc(C(C)=O)c2)n1`, the inhibition was 3.9%.
`COC(=O)c1cc(Oc2ccc(S(=O)(=O)N3CCOCC3)cc2[N+](=O)[O-])cc(C(=O)OC)c1` gave an inhibition of 38.3%.
With `O=C(Nc1cccc(Cl)c1)c1cc([N+](=O)[O-])ccc1N1CCN(CCO)CC1` the inhibition was 68.1% (active).
`Cc1ccccc1-n1c(C)cc(/C=N/NC(=O)c2ccc(CN3CCOCC3)cc2)c1C` showed an inhibition of -7.5%.
Work on `Cn1c(=O)n(C)c2cc(NS(=O)(=O)c3ccc(F)cc3)ccc21` yielded an inhibition of -7.3%.
With `O=C(NCc1ccc2c(c1)OCO2)c1cc([N+](=O)[O-])ccc1N1CCOCC1` the inhibition was 51.7% (active).
`Cc1cccc(N=C2SC(C)CN2C(=O)CN2C(=O)NC3(CCCC3)C2=O)c1` (configuration not stated) gave an inhibition of 3.9%.
`O=C(CCNS(=O)(=O)c1cccs1)N1CCN(c2ccc(F)cc2)CC1` showed an inhibition of -4.4%.
With `CCN1CCN(c2ccc([N+](=O)[O-])cc2C(=O)c2ccc(Cl)cc2)CC1` the inhibition was 24.4%.
Work on `COc1ccccc1C1CCN(C(=S)Nc2ccc(Br)cc2)CC1` yielded an inhibition of 31%.
Compound `COc1ccc(C(=O)NC(=S)N2CCCCC2c2cccnc2)cc1OC` (configuration not stated) has an inhibition of -3.7%.
`Cc1ccc(NC(=O)C(=O)NCC2CCN(C(=O)c3cccc([N+](=O)[O-])c3)CC2)cc1` showed an inhibition of 0.8%.
With `CCOC(=O)/C(=N\Nc1cc(Cl)ccc1Cl)N1CCN(C)CC1` the inhibition was 3.8%.
`CCN(CCCNC(=O)CSc1cc(=O)n(C)c2cc(Cl)ccc12)Cc1ccccc1` showed an inhibition of 1.5%.
Compound `CCCOc1ccc(/C(O)=C2/C(=O)C(=O)N(CCN(C)C)C2c2ccc(OC)c(OC)c2)cc1` (configuration not stated) has an inhibition of -4.4%.
`CCOc1ccc(CCNC(=O)COC(=O)c2ccc(F)c(S(=O)(=O)N3CCOCC3)c2)cc1OCC` showed an inhibition of -4.3%.
`CCC(CC)COC(=O)C1=C(C)NC(=O)NC1c1ccc([N+](=O)[O-])cc1` (configuration not stated) was tested, and the inhibition was 71.6% (active).
`O=C(c1ccc2c(c1)C(=O)N(c1ccc(Cl)cc1)C2=O)N1CCN(c2ccccn2)CC1` gave an inhibition of -5.5%.
`COc1cc(C2C(C(=O)OCCC#N)=C(C)NC3=C2S(=O)(=O)c2ccccc23)cc(OC)c1OC` (configuration not stated) was tested, and the inhibition was -7.7%.
`COCCNC(=O)CSc1nc2c(n1-c1ccccc1)CCCC2` showed an inhibition of -7.1%.
`CC(=O)Nc1ccc(N2C(=O)C3C4CC(=O)C(c5ccccc54)C3C2=O)cc1` (configuration not stated) showed an inhibition of -10%.
With `CC(C)c1ccc2c(c1)c(SC(C)(C)C)c(CC(C)(C)C(=O)O)n2Cc1ccc(Cl)cc1` the inhibition was 80.4% (active).
Work on `CCC(C)(C)NC(=O)c1cc([N+](=O)[O-])ccc1N1CCCCC1` yielded an inhibition of 9.2%.
`CCC(C)N(C(=O)CSc1ncnc2c1cnn2-c1ccccc1)C1CCS(=O)(=O)C1` (configuration not stated) showed an inhibition of 22.1%.
`CC1=C(C)CC2C(=O)N(c3cccc4ccccc34)C(=O)C2C1` (configuration not stated) was tested, and the inhibition was 7.3%.
`O=C1NC(Cc2ccccc2)c2nc3ccc(Br)cc3c(=O)n2-c2cc3ccccc3cc21` (configuration not stated) was tested, and the inhibition was 84.7% (active).
Compound `N#CCCN(C(=O)COC(=O)C1CCN(c2ccc(C(F)(F)F)cn2)CC1)c1ccc(F)cc1` has an inhibition of 18.7%.
Compound `O=C(NCc1ccco1)c1ccc(CS(=O)(=O)Cc2ccc(F)cc2)o1` has an inhibition of -5.6%.
With `Oc1c(Br)cc(/C=N/NC(=S)NCC2CCCO2)cc1Br` (configuration not stated) the inhibition was -3.3%.
For `COCCNc1nc2nonc2nc1N1CCCC1c1nccs1` (configuration not stated), the inhibition was -8.3%.
Work on `O=C1OCCN1C(=O)[C@H]1[C@H](c2ccc(F)cc2)C(c2ccccc2)=NN1c1ccc(Br)cc1` yielded an inhibition of 46.2%.
`O=C(/C=C/c1ccc([N+](=O)[O-])cc1)NCCSCc1ccco1` showed an inhibition of 9.8%.
`Cc1cccc(NC(=O)C(C)N2C(=O)C3C4CC(C(Br)C4Br)C3C2=O)c1` (configuration not stated) showed an inhibition of 20.5%.
In the case of `Cc1noc(C)c1C(=O)N1CCC1(C)C(=O)NS(=O)(=O)c1ccc(C#N)cc1` (configuration not stated), the inhibition is reported as -9%.
With `COc1ccc(C2Nc3ccccc3C(=O)N2Cc2ccccc2)cc1Cn1nnc2ccccc21` (configuration not stated) the inhibition was 35.8%.
With `O=C(Nc1ccnn1C1CCN(C/C=C/c2ccc(F)cc2)CC1)C1CCCC1` the inhibition was -0.7%.
`O=S(=O)(Nc1cccc(Oc2ccc(Cl)cc2)n1)c1ccc(F)cc1` was tested, and the inhibition was 8.1%.
With `O=C(Nc1nnc(SCc2ccccc2Cl)s1)c1cccc([N+](=O)[O-])c1` the inhibition was 58.6% (active).
`CC1(C(=O)NS(=O)(=O)c2ccc(C#N)cc2)CCN1C(=O)CC1CCCC1` (configuration not stated) was tested, and the inhibition was 4.2%.
`O=C(NCc1ccco1)/C(=C\c1cccc([N+](=O)[O-])c1)NC(=O)c1ccco1` was tested, and the inhibition was 51.4% (active).
